Here are results for 10 molecules from PubChem BioAssay (Tox21).

A short description of assay [1]: qHTS assay to identify small molecule agonists of the vitamin D receptor (VDR) signaling pathway - cell viability counter screen (AID 743224). Note: nearly all actives have a fitted effect of over 50% in size. Note: potency is the fitted concentration of half-maximal effect. Put shortly:
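Compounds were pin-transferred onto VDR-bla cells plated 4 h earlier; following 16 h incubation at 37C, cell viability was quantified by CellTiter-Glo luminescence after 30 min at room temperature.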
A general note: qHTS replaces the single test concentration by a dilution series.

Assay [2] can be described thus: qHTS assay to identify small molecule agonists of the NFkB signaling pathway - cell viability counter screen (AID 1159515; calls by dose curve; note: nearly all actives have a fitted effect of over 55% in size; note: potency is the fitted concentration of half-maximal effect). In a few lines:
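Parallel cytotoxicity counter screen in ME-180 cells carrying an NFkB-response-element beta-lactamase reporter, 2,000 cells/well. Compound exposure lasted 5 hr at 37 C, 5% CO2. Cell viability was quantified by CellTiter-Glo luminescence.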

Assay [3] can be described thus: qHTS assay to identify small molecule agonists of the endoplasmic reticulum stress response signaling pathway - cell viability counter screen (AID 1159517; calls by dose curve; note: nearly all actives have a fitted effect of over 50% in size; note: potency is the fitted concentration of half-maximal effect). Put shortly: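 After overnight attachment, ESRE-bla HeLa cells were treated with Tox21 library compounds for 5 hr. CellTiter-Glo luminescence, read 30 min post-addition at room temperature, reported viability.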

Assay [4] concerns the target Nuclear receptor ROR-gamma (Homo sapiens) (UniProt P51449). The assay is described as follows: qHTS assay to identify small molecule antagonists of the retinoid-related orphan receptor gamma (ROR-gamma) signaling pathway (AID 1159521; note: nearly all actives have a fitted effect of over 50% in size; note: potency is the fitted concentration of half-maximal effect). Put shortly:
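Test compounds were applied to Tet-on RORγ CHO cells 2 h ahead of doxycycline hyclate (1 uM final). Luciferase reporter activity was quantified by luminescence after 16 h at 37 C and 5% CO2.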

Assay [5] is described as follows: qHTS assay to identify small molecule agonists of the AP-1 signaling pathway - cell viability counter screen (AID 1159525; calls by dose curve; note: nearly all actives have a fitted effect of over 55% in size; note: potency is the fitted concentration of half-maximal effect). In a few lines: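 Intracellular ATP by Cell Titer Glo luminescence (30 min, RT) in the same ME-180 AP-1-bla wells after the 5 h compound exposure at 37 °C. Normalised to tetra n-octyl ammonium bromide and DMSO controls.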
Assay [6] can be described thus: qHTS assay to identify small molecule agonists of the RXR signaling pathway - cell viability counter screen (AID 1159529). Note: nearly all actives have a fitted effect of over 50% in size. Note: potency is the fitted concentration of half-maximal effect. In a few lines: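 Compounds dissolved in DMSO were pinned onto HEK 293T cells carrying a beta-lactamase reporter under RXR-alpha control and incubated 16 hr. Cytotoxicity was then quantified by CellTiter-Glo luminescence.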
A short description of assay [7]: qHTS assay to identify small molecule antagonists of the retinoid acid receptor (RAR) signaling pathway - cell viability counter screen (AID 1159551). Note: nearly all actives have a fitted effect of over 35% in size. Note: potency is the fitted concentration of half-maximal effect. In a few lines: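 ATP-based viability, C3RL4 cells, 6 h at 37 C with 1 uM final retinol co-added after compound; luminescence read 30 min post CellTiter-Glo, RT.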
A short description of assay [8]: qHTS assay to identify small molecule antagonists of the retinoic acid receptor (RAR) signaling pathway (AID 1159552; note: nearly all actives have a fitted effect of over 50% in size; note: potency is the fitted concentration of half-maximal effect). Put shortly: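 Test chemicals and DMSO controls were pin-transferred onto C3RL4 cells a day after seeding; retinol (1 uM final) followed at once. Luminescent reporter output was quantified after 6 hr of co-incubation and 30 min with detection reagent.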

Assay [9] in a line: qHTS assay to identify small molecule agonists of the retinoic acid receptor (RAR) signaling pathway (AID 1159553). Note: potency is the fitted concentration of half-maximal effect. In a few lines: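 Quantitative high-throughput format: the Tox21 10K library was tested on C3RL4 RARE-luciferase cells for 6 hr at 37 C and 5% CO2, with luminescence measured after a 30 min room-temperature reagent step.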
Assay [10] is described as follows: qHTS assay to identify small molecule antagonists of the vitamin D receptor (VDR) signaling pathway - cell viability counter screen (AID 743225). Note: nearly all actives have a fitted effect of over 50% in size. Note: potency is the fitted concentration of half-maximal effect. In a few lines:
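Compounds were pinned onto VDR-bla HEK 293T cells together with 1-alpha,25-dihydroxyvitamin D3 at 3 nM final. After 16 h at 37C and 5% CO2 plus the reporter readout, cell viability was measured by CellTiter-Glo luminescence (30 min, room temperature).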

Assay [11] in a line: qHTS assay to identify small molecule antagonists of the retinoid-related orphan receptor gamma (ROR-gamma) signaling pathway - cell viability counter screen (AID 1159520). Note: nearly all actives have a fitted effect of over 50% in size. Note: potency is the fitted concentration of half-maximal effect. Put shortly:
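Cytotoxicity was read from cellular ATP (CellTiter-Glo luminescence) after 16 hr at 37 C with 1 uM doxycycline induction. The inducer was added 2 hr after compound transfer to Tet-on ROR gamma CHO cells.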

Assay [12] can be described thus: qHTS assay to identify small molecule agonists of the AP-1 signaling pathway (AID 1159526; calls by dose curve).
Assay [13] can be described thus: qHTS assay to identify small molecule antagonists of the estrogen related receptor (ERR) signaling pathway - cell viability counter screen (AID 1224818).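 Note: potency is the fitted concentration of half-maximal effect; viability measured after 17.5 h of compound exposure.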 In a few lines: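 Quantitative high-throughput viability counter screen in ERR cells. Compounds (DMSO) incubated 17.5 h at 37 C; read-out was CellTiter-Fluor fluorescence.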
The nature of assay [14]: qHTS assay to identify small molecule antagonists of the estrogen related receptor (ERR) signaling pathway (AID 1224819). In a few lines:
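ERR reporter cell line (NTP) plated at 2,000 cells/well, settled 6 h at 37C/5% CO2, then exposed to LOPAC compounds for 18 h at 37C. One-Glo luciferase luminescence read after 30 min at room temperature.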

Assay [15] can be described thus: qHTS assay to identify small molecule agonists of the estrogen related receptor (ERR) signaling pathway (AID 1224820). In a few lines:
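Luminescence readout (One-Glo, 30 min RT) from NTP-supplied ERR cell line exposed to compounds for 18 h at 37 C. Cells seeded 2,000 per well and pre-incubated 6 h before pin-tool compound transfer.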

Assay [16] concerns estrogen-related receptor alpha (ERRalpha) with PGC-1alpha coactivator, human. The assay is described as follows: qHTS assay to identify small molecule antagonists of the estrogen related receptor signaling pathway with the pleiotropic PPARgamma coactivator (PGC) (AID 1224821; calls by dose curve). In a few lines:
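PGC/ERR reporter cells; 6 h pre-incubation 37 C/5% CO2; pin-tool compound in DMSO, 18 h 37 C; One-Glo added, 30 min RT; luminescence read. qHTS antagonist mode.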

Assay [17] is described as follows: qHTS assay to identify small molecule antagonists of the estrogen related receptor signaling pathway with the pleiotropic PPARgamma coactivator (PGC) cell viability counter screen (AID 1224822; note: potency is the fitted concentration of half-maximal effect). Put shortly: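 Cytotoxicity in the PGC/ERR cell line is assessed with CellTiter-Fluor, read as fluorescence intensity 30 min after reagent addition, following 17.5 h compound treatment at 37 C.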

Assay [18] is described as follows: qHTS assay to identify small molecule agonists of the estrogen related receptor signaling pathway with the pleiotropic PPARgamma coactivator (PGC) (AID 1224823). Put shortly:
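Luminescence readout (One-Glo, 30 min RT) from PGC/ERR cell line treated 18 h at 37 C with pin-tool-delivered DMSO compound solutions; cells plated 6 h before dosing. Quantitative HTS format.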

Assay [19] has as its target Retinoic acid receptor RXR-alpha (Homo sapiens) (UniProt P19793). The experiment in a line: qHTS assay to identify small molecule agonists of the RXR signaling pathway (AID 1159527; calls by dose curve; note: nearly all actives have a fitted effect of over 35% in size). In a few lines: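 Using 9-cis retinoic acid as the reference agonist, chemicals were tested in HEK 293T cells […] for 16 hr; substrate loading lasted 2 hr at room temperature.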

Results filed as inconclusive are left out. Activity calls are given as the source filed them. Unless noted, calls come from the whole dose curve; as a rule, active = well fitted curve in the direction sought with a large enough effect in the repeat runs; inconclusive = weak or mixed curves; inactive = no such curve, though single readings can be large; an effect the other way counts as inactive or inconclusive.

Chain of Retinoic acid receptor RXR-alpha (Homo sapiens) (P19793 whole entry, looked up): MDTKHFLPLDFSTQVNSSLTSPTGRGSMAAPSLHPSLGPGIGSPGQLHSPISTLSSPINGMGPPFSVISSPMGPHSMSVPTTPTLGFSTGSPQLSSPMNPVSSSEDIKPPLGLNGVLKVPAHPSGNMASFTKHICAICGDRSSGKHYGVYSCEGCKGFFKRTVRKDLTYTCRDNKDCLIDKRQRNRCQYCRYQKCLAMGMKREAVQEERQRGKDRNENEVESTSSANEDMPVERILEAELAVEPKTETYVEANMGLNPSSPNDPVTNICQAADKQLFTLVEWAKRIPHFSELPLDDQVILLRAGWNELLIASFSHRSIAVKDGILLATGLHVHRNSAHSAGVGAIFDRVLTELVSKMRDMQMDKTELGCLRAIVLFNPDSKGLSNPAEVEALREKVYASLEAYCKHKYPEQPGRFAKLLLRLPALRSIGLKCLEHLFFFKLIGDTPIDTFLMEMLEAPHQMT

`O=C(Nc1cccc([N+](=O)[O-])c1)c1cc2ccccc2cc1O`: the results for the Potency in assay [1], in assay [4] and in assay [9] were 1.23 µM (active), 4.33 µM (active) and 0.969 µM (active), respectively. The Potency result in [2], in assay [3], in [5], in assay [6], in [7] and in assay [8] was “inactive” each time.
As to `C[C@@H](NCCCc1cccc(C(F)(F)F)c1)c1cccc2ccccc12`, the Potency in [1] was 29.8 µM (active); in assay [10], 23.9 µM (active); in assay [2] it was 23.9 µM (active); in assay [3] it was 23.9 µM (active); in [11] it was 29.8 µM (active); in [5], 23.9 µM (active). The Potency is 16.9 µM (active) in assay [6], 33.5 µM (active) in assay [7] and 29.8 µM (active) in assay [8].
Consider `Cc1c(C)c2c(c(C)c1O)CCC(C)(COc1ccc(CC3SC(=O)NC3=O)cc1)O2` (centres undefined), for which the Potency entry in [1], in assay [10], in assay [2], in assay [3], in assay [11] and in assay [12] was “inactive” in each case. In addition, the Potency result in assay [6] and in [7] was “inactive” in each case.
For the molecule `CC/C(=C(\c1ccc(O)cc1)c1ccc(OCCN(C)C)cc1)c1ccccc1`, the Potency in [1] is 17.4 µM (active); in assay [10], 19.5 µM (active); in assay [2], 49.1 µM (active); in [3] it was 61.8 µM (active); in assay [11] it was 34.4 µM (active); in [5], 27.6 µM (active). Moreover, the results for the Potency in assay [6] and in assay [8] were 21.9 µM (active) and 68.7 µM (active), respectively.
In the case of `C[n+]1cc2c3c(ccc2c2ccc4cc5c(cc4c21)OCO5)OCO3`, the Potency was 0.58 µM (active) in assay [1]; 1.31 µM (active) in [10]; 1.17 µM (active) in assay [2]; 1.31 µM (active) in [3]; 1.64 µM (active) in assay [11]; 1.47 µM (active) in assay [6]. Besides, the Potency in [7] is 3.66 µM (active); in assay [8] it was 1.83 µM (active); in assay [13] it was 2.87 µM (active); in assay [14] it was 3.1 µM (active); in [16], 2.28 µM (active); in [17], 0.944 µM (active). For the same molecule, the result in assay [15] and in [18] was inactive.
Regarding `OCCCCCCCCCCCCBr`, the Potency result in assay [1], in assay [10], in assay [2], in assay [3], in assay [5] and in assay [12] was “inactive” each time. Besides, the Potency result in assay [7], in assay [8] and in assay [9] was “inactive” throughout. The Potency in assay [4] was 62.1 µM (active).
On to `O=C(O)c1c(Cl)cccc1Cl`, for which the Potency entry in assay [1], in assay [10], in assay [2], in assay [3], in assay [4] and in [5] was “inactive” in each case. Besides, the Potency entry in assay [12], in assay [19], in assay [6], in assay [7], in assay [8] and in [9] was “inactive” throughout.
Turning to `CCN(CCC#N)c1ccc(N=Nc2c(Cl)cc([N+](=O)[O-])cc2Cl)cc1`, the Potency entry in assay [1], in [2], in [3], in assay [11], in assay [5] and in assay [7] was “inactive” each time. The Potency entry in assay [8] is “inactive”.
`CN1CCC(Nc2ncc3ncnc(Nc4ccc(F)c(Cl)c4)c3n2)CC1`: the Potency in assay [10] was 21.3 µM (active). Also, the Potency entry in [2], in [3], in assay [11], in assay [5] and in [7] was “inactive” each time.
Take `O=C1Cc2cc(CCN3CCN(c4nsc5ccccc45)CC3)c(Cl)cc2N1`: the Potency in assay [10] is 23.9 µM (active); in assay [2], 23.9 µM (active); in assay [6], 23.9 µM (active); in [14], 20.3 µM (active). Besides, the Potency result in assay [3], in [11], in [7], in assay [8] and in assay [9] was “inactive” throughout. Moreover, the molecule was called inactive in [15] and in [18].
